The values that follow come from PubChem BioAssay AID1209 (Sanford-Burnham Center for Chemical Genomics, 2008).

Structures are written as SMILES. Screen size: about 190,000 compounds; about 810 (0.43%) were called active. For the sample, actives were picked, then their nearest neighbours and some compounds at random. Values without a mark were called inactive. Cut-off read from the data, not from the text of the source: active = inhibition above about 50%; inactive = the rest.

Chain of Mannose-6-phosphate isomerase (Homo sapiens) (P34949 whole entry, looked up): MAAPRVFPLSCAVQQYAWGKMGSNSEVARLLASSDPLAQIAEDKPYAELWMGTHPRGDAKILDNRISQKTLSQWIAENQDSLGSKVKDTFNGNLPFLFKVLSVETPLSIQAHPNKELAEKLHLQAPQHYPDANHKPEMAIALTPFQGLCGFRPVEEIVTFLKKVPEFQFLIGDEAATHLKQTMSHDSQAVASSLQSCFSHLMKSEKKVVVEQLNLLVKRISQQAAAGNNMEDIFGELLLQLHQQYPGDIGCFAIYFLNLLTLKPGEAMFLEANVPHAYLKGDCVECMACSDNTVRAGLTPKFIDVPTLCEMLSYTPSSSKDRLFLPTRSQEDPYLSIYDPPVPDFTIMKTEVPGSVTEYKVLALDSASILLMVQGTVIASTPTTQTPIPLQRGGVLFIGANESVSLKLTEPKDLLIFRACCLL

The assay concerns the target Mannose-6-phosphate isomerase (Homo sapiens) (UniProt P34949). As to the kind of experiment: MPI enzyme activity inhibition – biochemical, fluorescence intensity, coupled assay, primary screen (AID 1209).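 Note: plate controls were DMSO vehicle for no effect and wells lacking substrate for full effect.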 As to conditions: purified PMI enzyme, at 20 µM, active compounds read high.
Consider `O=C1COc2ccc(C(=O)c3ccccc3C(=O)O)cc2N1`, for which the inhibition (in general, the change of the read-out against control, counted positive when it falls) is -8.8%.

In the case of `O=C(Cc1ccccc1)NCc1ccccn1`, the inhibition is -4.7%.

For the molecule `CCC(=O)NC(c1cccs1)c1ccc2cccnc2c1O` (stereo not given), the inhibition was 33.8%.

Consider `COC(=O)C1=C(C(=O)OC)SC2(S1)C(C(=O)OC)=C(C(=O)OC)SC1=C2c2cccc(C)c2NC1(C)C`, for which the inhibition was 24.5%.

With `O=C1c2ccccc2C(=O)N1CC1c2ccccc2CCN1S(=O)(=O)c1cnc[nH]1` (stereo not given), the inhibition was 7.7%.

For `COc1ccccc1-c1nnc(SCC(=O)O)n1-c1ccccc1`, the inhibition was 0.5%.

For `CC(C)[C@H](NC(=O)c1ccccc1)C(=O)OCC(=O)N1CCN(C(=O)c2ccco2)CC1`, the inhibition was -11.4%.

Regarding `CO[C@H]1C=CO[C@@]2(C)Oc3c(C)c(O)c4c(O)c(c5c(nc6cc(C)ccn65)c4c3C2=O)NC(=O)C(C)=CC=C[C@H](C)[C@H](O)[C@@H](C)[C@@H](O)[C@@H](C)[C@H](OC(C)=O)[C@@H]1C`, the inhibition is 13.9%.

`Cc1cc2n(n1)SC(Nc1ccc(F)cc1)N2` (stereo not given): the inhibition was 64.5% (active).

With `CCOc1ccc(C2CC(c3cccc(C)c3)n3ncnc3N2)cc1` (stereo not given), the inhibition is 2.6%.

Regarding `C=CCN1C(=O)/C(=C/c2ccc(OC(C)=O)c(OCC)c2[N+](=O)[O-])SC1=S`, the inhibition is 41.3%.

As for `CCOc1ccc(CONS(=O)(=O)c2ccc(NC(C)=O)cc2)cc1Cl`, the inhibition was 16.3%.

In the case of `CCC(Oc1ccc2c(c1)C(=O)CC(C)(C)O2)C(=O)NCCN1CCCCCC1` (stereo not given), the inhibition was 20%.

Regarding `CCOC(=O)c1c(N)sc(C(=O)Nc2ccccc2F)c1C`, the inhibition was 11.6%.

Turning to `Cc1sc(NC(=O)COc2ccccc2)c(C#N)c1C`, the inhibition is 58.3% (active).

`CCN1CCc2c(C#N)c(NCc3ccccc3)nc(NCCO)c2C1`: the inhibition was 52.6% (active).

Take `COc1cccc(Nc2nc(CC(C)=O)ns2)c1`: the inhibition was -2%.

Turning to `COc1ccc(C(=O)C2CCCN(C(=O)c3ccccc3C(C)=O)C2)cc1F` (stereo not given), the inhibition is -0.2%.

As to `COc1ccc(OC)c(C(C)NC(=O)c2ccco2)c1` (stereo not given), the inhibition is 7%.

Consider `C[C@H]1CN=C2N(CCNC(=O)CCC3CCCCC3)[C@H](Cc3ccc(O)cc3)CN21`, for which the inhibition was 2.5%.

Regarding `CCN1C(=O)c2cccc3c(NC(=O)C(C)(C)C)ccc1c23`, the inhibition was 13.8%.

With `CCN(CC)c1ccc(/C=N/N2CCOCC2)c(O)c1`, the inhibition is 19.6%.

In the case of `O=C(CSc1nnc(-c2ccccc2)c(-c2ccccc2)n1)NC1CCS(=O)(=O)C1` (stereo not given), the inhibition was -3.8%.

In the case of `O=C(CSc1nnnn1C1CCCC1)Nc1cccc(NC(=O)c2ccco2)c1`, the inhibition was 8.3%.

Consider `Cc1ccc(NC(=O)/C(=C/c2cccc([N+](=O)[O-])c2)NC(=O)C2CCCCC2)cc1`, for which the inhibition was 14%.

As for `CCOc1cccc(CNc2ccc(O)cc2)c1OCc1ccc(Cl)cc1Cl`, the inhibition is 40.3%.

Take `O=S(=O)(Nc1cccnc1)c1ccc(Cl)c(C(F)(F)F)c1`: the inhibition was 6%.

Turning to `Cc1ccc(NC(=O)CN(C)C(=O)COc2cccc3cccnc23)cc1`, the inhibition is 73% (active).

`O=C(Nc1ccc(N2CCOCC2)c2nonc12)C1CCCC1`: the inhibition was 53.4% (active).

As to `Cc1ccc(NC(=S)Nc2cccc3cnccc23)cc1`, the inhibition is 80.1% (active).

Regarding `Cc1ccc(C(=O)Nc2ccc(N3CCN(S(C)(=O)=O)CC3)cc2)cc1`, the inhibition is 0.4%.

Turning to `COCc1ccc(O)c2ncccc12`, the inhibition was 23.7%.

Turning to `COc1ccc(C(=O)CCN2CCN(c3ccccc3F)CC2)cc1`, the inhibition was 16.8%.

`CCc1ccc(C(=O)COC(=O)C(Cc2ccccc2)NC(=O)c2ccc(Cl)cc2)cc1` (stereo not given): the inhibition was 11.2%.

As to `O=C(COc1ccc(Cl)cc1)NCc1nnc(SCC(=O)N2CCCCCC2)o1`, the inhibition was 3.1%.

`Cc1cccc(NC(=O)CSc2nnc(-c3n[nH]c4ccccc34)o2)c1`: the inhibition was 17.6%.

As to `CC(=O)Nc1nc(SCc2ccc(Cl)cc2Cl)n[nH]1`, the inhibition was 2%.

As to `COc1cc(C(=O)OCC(=O)N(C)C)cc(NC(=O)c2ccco2)c1OC`, the inhibition is 5.7%.

With `CCOC(=O)c1c(C)n(C)c2ccc(OCC(N)=O)cc12`, the inhibition was 16.5%.

For `O=C(CN1C(=O)c2cccc3cccc(c23)C1=O)N1CCOCC1`, the inhibition was 24.7%.

For the molecule `COc1cccc(C2C(C(=O)Nc3nc4ccccc4s3)=C(C)NC3=C2C(=O)CC(C)(C)C3)c1OC` (stereo not given), the inhibition was -10.5%.

For `CCC1Oc2ccc(C)cc2N(CC(=O)NCc2ccco2)C1=O` (stereo not given), the inhibition is 6.6%.

Take `O=S(=O)(NCCN1CCOCC1)c1ccc(Cl)s1`: the inhibition was -5.3%.

With `O=C(CCN1C(=O)C2CC=CCC2C1=O)N1CCN(c2ccccn2)CC1` (stereo not given), the inhibition was -3.3%.

On to `O=C(CSc1ccc(-c2ccc(Br)cc2)nn1)N1CCOCC1`, for which the inhibition was -1.9%.

For `S=C(NCCCn1ccnc1)Nc1ccc(Cl)cc1Cl`, the inhibition is 5.5%.

`COc1cc(C(=O)O/N=C2\C=CC(=O)C(C)=C2)cc(OC)c1OC`: the inhibition is 50.7% (active).

Turning to `CCOC(=O)c1c(C)oc2c1c(C=NCC1CCCO1)c(O)c1ccccc12` (stereo not given), the inhibition was 63.6% (active).

Regarding `O=C(Nc1cccc(S(=O)(=O)N2CCOCC2)c1)c1cn(-c2ccccc2)nc1-c1ccc(F)cc1`, the inhibition was 6.6%.

Take `Cc1ccc(C(=O)Nc2ccc(SC(F)F)cc2)s1`: the inhibition is -11.4%.

In the case of `O=C(CCn1ccnc1)Nc1ccc2ccccc2c1`, the inhibition is 13.1%.

Consider `COc1ccc(Br)cc1C1CC(=O)N2CN(Cc3ccccc3)CSC2=C1C#N` (stereo not given), for which the inhibition was 34.2%.

With `O=C(NN1CCN(Cc2ccccc2Cl)CC1)c1ccc(Br)cc1`, the inhibition was -9.1%.

On to `CCOc1cc(Cl)c(NC(C)=O)cc1OCC`, for which the inhibition was -3%.

Regarding `COC(=O)c1c(NC(=S)Nc2cc(OC)c(Cl)cc2OC)sc2c1CCCCC2`, the inhibition was 25.1%.

As for `O=C(N/N=C/c1c[nH]c2ccccc12)c1sc2ccccc2c1Cl`, the inhibition is 17.1%.

In the case of `CCOC(=O)Cc1cnc(N)s1`, the inhibition was 2.1%.

As for `CC(C)c1ccc(C2=C(O)c3ccccc3C(=O)C2=O)cc1`, the inhibition was -3.9%.

Regarding `Cc1ccc(NS(=O)(=O)c2cc(C(=O)O)ccc2Cl)c(C)c1`, the inhibition is -31.1%.

Consider `O=C(CSc1n[nH]c(-c2ccncc2)n1)NC1CCS(=O)(=O)C1` (stereo not given), for which the inhibition is 77.1% (active).

Consider `COC(=O)c1cc(OC)nc2c1c(=O)n(C)c(=O)n2C`, for which the inhibition was -3.1%.

As to `CC(=O)Nc1ccc(Nc2cc(N3CCOCC3)c3nonc3c2[N+](=O)[O-])cc1`, the inhibition is -2.7%.

On to `COc1ccc(OC)c(NC2c3ccccc3C(=O)N2c2cccnc2)c1` (stereo not given), for which the inhibition was -11.1%.

Turning to `C/C(=N/NC(=O)c1ccncc1)c1c[nH]c2ccccc12`, the inhibition was -0.2%.

Consider `CCn1nc(CC(=O)Nc2nnc(CC(=O)N3CCCC3)s2)c2ccccc2c1=O`, for which the inhibition is 50.5% (active).

Take `CCOc1ccc(/C=C/C(O)=C2/C(=O)NC3(C)CC2c2ccccc2O3)cc1OC` (stereo not given): the inhibition is -21.3%.

With `CC(=O)Nc1nonc1NC(C)=O`, the inhibition was 5.4%.

Consider `O=S(=O)(Nc1cc(Sc2ncn[nH]2)c(O)c2ccccc12)c1ccccc1`, for which the inhibition is 99.3% (active).

With `Nc1ccccc1Oc1c(F)c(F)c(Oc2ccccc2N)c(F)c1F`, the inhibition was 18.8%.

For `COc1ccc(/C=C(\C#N)C(=O)OCC(=O)NCc2ccccc2)cc1`, the inhibition is 0.9%.

Turning to `COc1ccc(NC(C)C(=O)N/N=C/c2cc(Br)ccc2OC)cc1` (stereo not given), the inhibition is 11.5%.

As for `COc1ccc(N2C(=O)CN(Cc3cc(OC)c(OC)c(OC)c3)C2=S)cc1`, the inhibition is -2.4%.

As for `COc1cc(C(=O)N/N=C/c2ccc(OC)c(CN3CCN(c4ccc(F)cc4)CC3)c2)ccc1O`, the inhibition was 22.3%.

For the molecule `CC1Cc2ccccc2N1C(=O)CSc1nnc(-c2ccc(S(=O)(=O)N3CCOCC3)cc2)n1C` (stereo not given), the inhibition was -0.3%.

Turning to `COc1ccc(OC)c(S(=O)(=O)Nc2cccc(C(C)=O)c2)c1`, the inhibition is 4.2%.

Consider `CCN1CCN(c2nc3ccccc3nc2C(C#N)C(=O)OCc2ccccc2)CC1` (stereo not given), for which the inhibition is 8.9%.

`CC(C)c1ccc(C(=O)CSc2ncn[nH]2)cc1`: the inhibition is 83% (active).

Regarding `O=c1c(Cc2ccc(F)cc2)c(O)ccn1CCCn1ccnc1`, the inhibition is 3%.

Turning to `CCOC(=O)Cc1csc(SCn2nnc3ccccc3c2=O)n1`, the inhibition was 1.9%.

Regarding `CC(C)(C)NC(=O)CN(Cc1cccs1)C(=O)CNS(=O)(=O)c1ccccc1`, the inhibition is -0.6%.

As for `COc1ccc(OC)c(C2CC(=O)N3CN(c4ccccc4F)CSC3=C2C#N)c1` (stereo not given), the inhibition was 57.3% (active).

On to `CC1(C)NC(=O)N(CCOCCOc2ccccc2-c2ccccc2)C1=O`, for which the inhibition was -2.9%.

Regarding `Oc1c(C(c2cccs2)N2CCN(c3ccccc3)CC2)sc2ncnn12` (stereo not given), the inhibition was -6.2%.

Take `O=C(Cn1cc2c(n1)CCCC2)NCC1CCCO1` (stereo not given): the inhibition was 3.4%.

Take `CCOC(=O)CC1C(=O)NCCN1C(=O)c1c(F)cccc1F` (stereo not given): the inhibition is 50.5% (active).

For the molecule `COC(=O)C1=C(NC(=O)c2ccc(C)c(C)c2)CCS1`, the inhibition is 3.8%.

`O=[N+]([O-])c1c(NCCCO)cc(Sc2ccc(Cl)cc2)c2nonc12`: the inhibition is 50.2% (active).

For `C/C(=C\C(=O)c1cccnc1)Nc1ccc(C(=O)O)cc1`, the inhibition is 81% (active).

As for `O=C(CSc1nnnn1-c1cccc2ccccc12)NC(C(=O)O)(c1ccccc1)c1ccccc1`, the inhibition is -9.3%.

As to `Cc1cc(C(=O)Nc2ccc(C(=O)O)cc2)c(-c2ccccc2)o1`, the inhibition is 4%.

As for `NS(=O)(=O)c1ccc(NC(=S)NNC(=O)c2cccs2)cc1`, the inhibition is 63.3% (active).

Regarding `O=C(c1ccc(F)cc1)N1CCN2C(=O)c3ccccc3C12c1ccc(Cl)cc1` (stereo not given), the inhibition is 8.3%.

`NCCc1ccc(O)c(O)c1`: the inhibition was 64.5% (active).

For `NC(CO)C(=O)NNCc1ccc(O)c(O)c1O` (stereo not given), the inhibition is 78% (active).

As for `O=C(NCc1ccc2c(c1)OCO2)c1ccc(N2CCCCCC2)c([N+](=O)[O-])c1`, the inhibition was 10.1%.

As for `CCN(CC)C(=O)C(=O)N/N=C/c1ccc(C(=O)O)cc1`, the inhibition was 15.8%.

For the molecule `Cc1ccc(/C=N/NC(=O)CN2CCN(S(=O)(=O)c3ccc(Br)cc3)CC2)s1`, the inhibition was 4.9%.

As to `C#CCOCCOCCOCCNc1nc(N2CCOCC2)nc(N2CCN(C(=O)[C@H](C)n3cc(CCCN=C(N)N)nn3)CC2)n1`, the inhibition was -9.8%.

As for `Cc1ccc[n+](CC(=O)c2ccc(NC(=O)c3ccccc3)cc2)c1`, the inhibition is -10.6%.

On to `O=[N+]([O-])c1cc2oc3c(c2c(C=NCc2ccccc2)c1O)CCCC3`, for which the inhibition is 6.3%.

Turning to `Nc1ccc2nn(-c3cccc4ccccc34)nc2c1`, the inhibition is 42.9%.

With `Cc1sc(/N=C/c2c(O)ccc3ccccc23)c(C#N)c1C`, the inhibition was -6%.

`Clc1ss/c(=N\c2ccccn2)c1Cl`: the inhibition is -30.7%.

Turning to `O=C(O)C1Sc2[nH]c(=O)sc2C2c3ccc(O)cc3OC(=O)C12` (stereo not given), the inhibition is 24.3%.

Regarding `CCc1c(C)sc(NC(=O)C2CC2c2ccccc2)c1C(N)=O` (stereo not given), the inhibition is 7.7%.
